In publication PMC7862700, “An all-to-all approach to the identification of sequence-specific readers for epigenetic DNA modifications on cytosine” one finds binding signal data, which are given here for one sequence.

What all share (assay): DAPPL (digital affinity profiling via proximity ligation, sequencing); 10 mM Tris-HCl pH 7.5, 50 mM NaCl, 1 mM DTT, 4% glycerol, room temperature, 30 min; GST-TFs on glutathione beads, 16-mer random dsDNA library, 0.1% formaldehyde crosslink after washing; high values mean tight binding
The target of experiment [1] is T1, FEV (Homo sapiens, UniProt Q99581 1-238).
T1 sequence: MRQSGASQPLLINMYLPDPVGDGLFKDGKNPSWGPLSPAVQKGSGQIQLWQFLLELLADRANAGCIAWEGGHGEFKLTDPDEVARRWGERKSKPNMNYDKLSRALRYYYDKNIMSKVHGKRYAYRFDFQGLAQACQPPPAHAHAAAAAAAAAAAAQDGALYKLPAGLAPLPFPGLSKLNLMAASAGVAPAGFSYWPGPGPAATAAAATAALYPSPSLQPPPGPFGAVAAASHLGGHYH
The following applies: protein: recombinant; tags: N-terminal GST; dsDNA, one strand shown. Summed up:
(§1)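 Each value of binding signal is a hexamer's read frequency for a factor divided by the same hexamer's frequency in the tag-only sample. Barcoded, bead-captured GST fusions of human transcription factors made in yeast were pooled with that sample and incubated with 200 nmole of a random double-stranded 16-mer DNA library in Tris/NaCl/DTT/glycerol buffer at room temperature for 30 min. Washing, 0.1% formaldehyde crosslinking, proximity ligation, PCR and Illumina NextSeq500 sequencing followed.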

Experiment [2] concerns the target ETV5 (Homo sapiens, UniProt P41161 1-510). Conditions: protein: recombinant; tags: N-terminal GST; dsDNA, one strand shown. The gist of the method:
as §1

Experiment [3] concerns the target HSF1 (Homo sapiens, UniProt Q00613 1-529). The following applies: protein: recombinant; tags: N-terminal GST; chain copies: 3; dsDNA, one strand shown. Summed up:
as §1

The target in experiment [4] is T2, SPIC (Homo sapiens, UniProt Q8N5J4 1-248).
T2 sequence: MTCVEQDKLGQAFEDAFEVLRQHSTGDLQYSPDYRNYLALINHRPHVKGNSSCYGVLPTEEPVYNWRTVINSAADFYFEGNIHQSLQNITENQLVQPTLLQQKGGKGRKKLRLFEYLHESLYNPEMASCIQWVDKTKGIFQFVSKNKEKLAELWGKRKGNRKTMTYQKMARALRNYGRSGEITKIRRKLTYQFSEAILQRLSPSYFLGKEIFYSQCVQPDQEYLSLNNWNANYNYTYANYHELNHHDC
Conditions: protein: recombinant; tags: N-terminal GST; dsDNA, one strand shown. Summed up:
as §1

In experiment [5] the target is ELF4 (Homo sapiens, UniProt Q99607 1-663). Conditions: protein: recombinant; tags: N-terminal GST; dsDNA, one strand shown. The gist of the method: as §1
The target in experiment [6] is T3, ELK4 (Homo sapiens, UniProt P28324-2 1-405).
T3 sequence: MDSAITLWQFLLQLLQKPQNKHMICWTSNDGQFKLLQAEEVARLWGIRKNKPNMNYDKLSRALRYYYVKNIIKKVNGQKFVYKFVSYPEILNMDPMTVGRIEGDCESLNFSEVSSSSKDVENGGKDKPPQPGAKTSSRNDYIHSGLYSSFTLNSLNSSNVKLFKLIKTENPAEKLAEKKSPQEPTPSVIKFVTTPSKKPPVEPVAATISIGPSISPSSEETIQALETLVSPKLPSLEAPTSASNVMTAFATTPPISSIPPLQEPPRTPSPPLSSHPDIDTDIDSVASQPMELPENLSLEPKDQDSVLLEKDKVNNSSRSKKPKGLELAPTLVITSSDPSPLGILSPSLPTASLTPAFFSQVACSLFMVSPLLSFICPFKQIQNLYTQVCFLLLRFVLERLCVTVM
Conditions: protein: recombinant; tags: N-terminal GST; dsDNA, one strand shown. Summed up: as §1

Experiment [7] deals with T4, ETV2 (Homo sapiens, UniProt O00321 1-342).
T4 sequence: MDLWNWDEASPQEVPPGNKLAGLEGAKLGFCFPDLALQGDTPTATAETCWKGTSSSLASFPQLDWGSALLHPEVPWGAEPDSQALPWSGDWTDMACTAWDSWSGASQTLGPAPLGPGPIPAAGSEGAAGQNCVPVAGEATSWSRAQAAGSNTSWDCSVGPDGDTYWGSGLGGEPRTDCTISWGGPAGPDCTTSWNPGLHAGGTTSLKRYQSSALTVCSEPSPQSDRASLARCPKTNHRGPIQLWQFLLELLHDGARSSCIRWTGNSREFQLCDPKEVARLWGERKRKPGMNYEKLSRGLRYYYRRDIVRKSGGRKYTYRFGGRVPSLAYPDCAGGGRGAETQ
The following applies: protein: recombinant; tags: N-terminal GST; dsDNA, one strand shown. The gist of the method: as §1

For experiment [8], the target named is T5, ELF3 (Homo sapiens, UniProt P78545 1-371).
T5 sequence: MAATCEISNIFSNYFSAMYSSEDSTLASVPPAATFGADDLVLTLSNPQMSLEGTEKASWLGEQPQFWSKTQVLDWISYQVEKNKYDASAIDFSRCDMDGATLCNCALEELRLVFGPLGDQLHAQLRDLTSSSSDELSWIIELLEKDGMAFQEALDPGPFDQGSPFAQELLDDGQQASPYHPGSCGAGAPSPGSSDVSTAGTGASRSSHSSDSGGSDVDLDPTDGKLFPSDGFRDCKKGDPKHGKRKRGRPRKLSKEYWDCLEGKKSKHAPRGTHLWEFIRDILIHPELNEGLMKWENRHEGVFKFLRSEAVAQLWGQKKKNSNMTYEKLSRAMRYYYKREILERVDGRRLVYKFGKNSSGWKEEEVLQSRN
The following applies: protein: recombinant; tags: N-terminal GST; dsDNA, one strand shown. Summed up: as §1

The target of experiment [9] is CRX (Homo sapiens, UniProt O43186 1-299). The following applies: protein: recombinant; tags: N-terminal GST; dsDNA, one strand shown. Summed up:
as §1

The target in experiment [10] is ETV1 (Homo sapiens, UniProt P50549 1-477). The following applies: protein: recombinant; tags: N-terminal GST; dsDNA, one strand shown. The gist of the method:
as §1

The target of experiment [11] is T6, ERF (Homo sapiens, UniProt P50548 1-548).
T6 sequence: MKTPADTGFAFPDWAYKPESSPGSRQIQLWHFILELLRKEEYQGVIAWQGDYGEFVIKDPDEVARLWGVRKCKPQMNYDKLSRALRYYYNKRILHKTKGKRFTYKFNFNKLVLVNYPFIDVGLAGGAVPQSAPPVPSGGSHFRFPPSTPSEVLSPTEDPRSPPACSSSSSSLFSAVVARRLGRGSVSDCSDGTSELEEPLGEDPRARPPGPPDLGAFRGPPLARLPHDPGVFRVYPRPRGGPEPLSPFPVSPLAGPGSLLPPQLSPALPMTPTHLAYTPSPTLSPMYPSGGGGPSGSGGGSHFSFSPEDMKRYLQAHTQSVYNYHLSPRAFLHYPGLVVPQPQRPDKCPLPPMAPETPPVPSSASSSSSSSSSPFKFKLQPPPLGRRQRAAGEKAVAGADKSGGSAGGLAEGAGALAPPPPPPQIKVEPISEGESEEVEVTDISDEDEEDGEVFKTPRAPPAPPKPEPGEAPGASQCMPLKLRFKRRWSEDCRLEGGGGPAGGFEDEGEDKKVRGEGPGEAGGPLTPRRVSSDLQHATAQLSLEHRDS
Conditions: protein: recombinant; tags: N-terminal GST; dsDNA, one strand shown. Summed up:
as §1

The target in experiment [12] is T7, ETV3L (Homo sapiens, UniProt Q6ZN32 1-361).
T7 sequence: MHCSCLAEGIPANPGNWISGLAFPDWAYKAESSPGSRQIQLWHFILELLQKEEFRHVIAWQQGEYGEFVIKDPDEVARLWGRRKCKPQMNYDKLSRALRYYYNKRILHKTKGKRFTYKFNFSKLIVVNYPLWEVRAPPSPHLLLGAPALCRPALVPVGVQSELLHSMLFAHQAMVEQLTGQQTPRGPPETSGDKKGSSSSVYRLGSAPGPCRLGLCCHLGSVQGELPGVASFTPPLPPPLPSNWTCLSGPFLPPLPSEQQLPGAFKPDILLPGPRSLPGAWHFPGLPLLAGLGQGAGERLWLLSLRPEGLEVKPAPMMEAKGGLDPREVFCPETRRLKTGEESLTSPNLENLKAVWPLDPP
Conditions: protein: recombinant; tags: N-terminal GST; dsDNA, one strand shown. The gist of the method:
as §1

For experiment [13], the target named is T8, ETS2 (Homo sapiens, UniProt P15036 1-469).
T8 sequence: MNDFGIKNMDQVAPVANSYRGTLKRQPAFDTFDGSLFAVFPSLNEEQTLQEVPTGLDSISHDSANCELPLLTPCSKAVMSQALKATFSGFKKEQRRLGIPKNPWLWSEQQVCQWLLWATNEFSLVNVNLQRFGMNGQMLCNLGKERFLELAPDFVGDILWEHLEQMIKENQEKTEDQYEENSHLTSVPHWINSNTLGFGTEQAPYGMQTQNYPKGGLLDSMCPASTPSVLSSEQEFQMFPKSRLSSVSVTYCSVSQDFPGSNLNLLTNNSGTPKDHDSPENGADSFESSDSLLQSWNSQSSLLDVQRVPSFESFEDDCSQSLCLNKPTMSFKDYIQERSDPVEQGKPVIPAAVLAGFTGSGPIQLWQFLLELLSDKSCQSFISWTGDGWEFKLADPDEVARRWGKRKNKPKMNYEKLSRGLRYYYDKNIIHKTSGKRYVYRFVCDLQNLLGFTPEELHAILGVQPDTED
The following applies: protein: recombinant; tags: N-terminal GST; dsDNA, one strand shown. The gist of the method: as §1

The target of experiment [14] is T9, SPDEF (Homo sapiens, UniProt O95238 1-335).
T9 sequence: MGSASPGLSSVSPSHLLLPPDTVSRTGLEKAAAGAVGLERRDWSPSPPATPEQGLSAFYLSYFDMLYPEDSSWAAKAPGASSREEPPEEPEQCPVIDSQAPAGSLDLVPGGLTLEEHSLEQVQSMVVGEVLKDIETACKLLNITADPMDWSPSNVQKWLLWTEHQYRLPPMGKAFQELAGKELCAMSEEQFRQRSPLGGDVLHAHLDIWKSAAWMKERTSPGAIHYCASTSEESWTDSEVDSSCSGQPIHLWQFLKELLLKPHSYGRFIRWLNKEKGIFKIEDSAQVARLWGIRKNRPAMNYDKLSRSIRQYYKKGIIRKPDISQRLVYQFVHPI
The following applies: protein: recombinant; tags: N-terminal GST; dsDNA, one strand shown. Summed up:
as §1

For experiment [15], the target named is T10, ETV7 (Homo sapiens, UniProt Q9Y603 1-341).
T10 sequence: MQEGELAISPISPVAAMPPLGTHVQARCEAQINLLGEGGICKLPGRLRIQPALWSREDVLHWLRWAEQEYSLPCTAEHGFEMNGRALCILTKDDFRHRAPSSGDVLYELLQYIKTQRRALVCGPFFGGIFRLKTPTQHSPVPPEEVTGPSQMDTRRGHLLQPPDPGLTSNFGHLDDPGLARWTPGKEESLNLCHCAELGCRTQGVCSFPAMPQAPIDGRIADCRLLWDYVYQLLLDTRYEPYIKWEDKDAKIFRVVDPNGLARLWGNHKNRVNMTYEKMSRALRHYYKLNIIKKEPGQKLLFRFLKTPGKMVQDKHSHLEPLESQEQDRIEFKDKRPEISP
The following applies: protein: recombinant; tags: N-terminal GST; dsDNA, one strand shown. The gist of the method: as §1

In experiment [16] the target is T11, ELF5 (Homo sapiens, UniProt Q9UKW6-2 1-255).
T11 sequence: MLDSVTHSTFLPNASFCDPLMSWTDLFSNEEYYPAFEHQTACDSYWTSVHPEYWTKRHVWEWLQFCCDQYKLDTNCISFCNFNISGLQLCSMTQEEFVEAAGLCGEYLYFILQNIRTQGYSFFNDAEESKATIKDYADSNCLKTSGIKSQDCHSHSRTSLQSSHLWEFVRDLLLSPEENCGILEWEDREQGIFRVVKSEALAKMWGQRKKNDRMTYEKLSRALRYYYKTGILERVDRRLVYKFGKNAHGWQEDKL
Conditions: protein: recombinant; tags: N-terminal GST; dsDNA, one strand shown. Summed up:
as §1

Experiment [17] concerns the target T12, ETV3 (Homo sapiens, UniProt P41162-2 1-143).
T12 sequence: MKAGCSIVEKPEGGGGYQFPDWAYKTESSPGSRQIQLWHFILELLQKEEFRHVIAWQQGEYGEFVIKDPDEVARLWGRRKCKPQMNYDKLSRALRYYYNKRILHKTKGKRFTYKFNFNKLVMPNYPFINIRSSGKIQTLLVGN
Conditions: protein: recombinant; tags: N-terminal GST; dsDNA, one strand shown. Summed up:
as §1

The target in experiment [18] is ETV6 (Homo sapiens, UniProt P41212 1-452). The following applies: protein: recombinant; tags: N-terminal GST; dsDNA, one strand shown. Summed up: as §1
Sequence of ETV6 (P41212 whole entry): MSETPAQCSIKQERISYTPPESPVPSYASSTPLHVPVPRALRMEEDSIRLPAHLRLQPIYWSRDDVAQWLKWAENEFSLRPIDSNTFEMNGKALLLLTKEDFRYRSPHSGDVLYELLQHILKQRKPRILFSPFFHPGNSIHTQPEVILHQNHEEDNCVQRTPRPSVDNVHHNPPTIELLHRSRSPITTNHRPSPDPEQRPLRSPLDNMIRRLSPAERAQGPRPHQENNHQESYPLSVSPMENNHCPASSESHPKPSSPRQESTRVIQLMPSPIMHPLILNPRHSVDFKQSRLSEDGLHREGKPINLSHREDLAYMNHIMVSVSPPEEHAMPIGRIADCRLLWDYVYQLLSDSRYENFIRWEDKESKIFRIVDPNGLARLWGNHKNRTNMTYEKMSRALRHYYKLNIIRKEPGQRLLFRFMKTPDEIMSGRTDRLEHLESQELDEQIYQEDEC

Sequence of ELF4 (Q99607 whole entry): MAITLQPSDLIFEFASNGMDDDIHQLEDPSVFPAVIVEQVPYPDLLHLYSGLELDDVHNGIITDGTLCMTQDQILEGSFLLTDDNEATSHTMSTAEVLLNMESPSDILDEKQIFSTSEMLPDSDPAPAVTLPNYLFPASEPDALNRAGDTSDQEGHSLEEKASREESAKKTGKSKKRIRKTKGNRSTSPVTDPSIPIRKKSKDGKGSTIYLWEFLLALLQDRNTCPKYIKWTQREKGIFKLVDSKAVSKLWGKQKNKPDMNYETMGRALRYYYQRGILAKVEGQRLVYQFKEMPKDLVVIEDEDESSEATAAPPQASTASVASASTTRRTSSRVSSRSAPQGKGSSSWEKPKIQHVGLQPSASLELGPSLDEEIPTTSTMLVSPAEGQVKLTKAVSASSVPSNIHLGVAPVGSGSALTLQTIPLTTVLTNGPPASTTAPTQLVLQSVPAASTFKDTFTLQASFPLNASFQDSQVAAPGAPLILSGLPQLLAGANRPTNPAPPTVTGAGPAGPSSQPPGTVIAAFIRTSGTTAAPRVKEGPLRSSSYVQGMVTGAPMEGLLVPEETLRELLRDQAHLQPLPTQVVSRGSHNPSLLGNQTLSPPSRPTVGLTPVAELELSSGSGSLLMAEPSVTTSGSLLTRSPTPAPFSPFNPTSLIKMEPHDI
Sequence of HSF1 (Q00613 whole entry): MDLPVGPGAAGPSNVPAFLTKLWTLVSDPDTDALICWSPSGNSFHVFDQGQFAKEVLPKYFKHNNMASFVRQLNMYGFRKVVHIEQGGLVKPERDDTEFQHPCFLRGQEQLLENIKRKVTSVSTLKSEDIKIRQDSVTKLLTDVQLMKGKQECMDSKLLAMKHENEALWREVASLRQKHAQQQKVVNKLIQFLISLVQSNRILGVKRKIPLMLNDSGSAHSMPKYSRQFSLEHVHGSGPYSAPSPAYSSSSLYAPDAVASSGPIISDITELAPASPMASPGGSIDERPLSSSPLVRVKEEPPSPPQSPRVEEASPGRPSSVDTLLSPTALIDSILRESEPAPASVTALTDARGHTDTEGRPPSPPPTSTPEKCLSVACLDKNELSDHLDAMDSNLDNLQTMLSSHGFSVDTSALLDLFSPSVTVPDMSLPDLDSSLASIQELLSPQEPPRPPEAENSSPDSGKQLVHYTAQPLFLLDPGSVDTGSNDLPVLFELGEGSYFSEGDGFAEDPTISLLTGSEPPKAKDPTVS
Sequence of ETV1 (P50549 whole entry): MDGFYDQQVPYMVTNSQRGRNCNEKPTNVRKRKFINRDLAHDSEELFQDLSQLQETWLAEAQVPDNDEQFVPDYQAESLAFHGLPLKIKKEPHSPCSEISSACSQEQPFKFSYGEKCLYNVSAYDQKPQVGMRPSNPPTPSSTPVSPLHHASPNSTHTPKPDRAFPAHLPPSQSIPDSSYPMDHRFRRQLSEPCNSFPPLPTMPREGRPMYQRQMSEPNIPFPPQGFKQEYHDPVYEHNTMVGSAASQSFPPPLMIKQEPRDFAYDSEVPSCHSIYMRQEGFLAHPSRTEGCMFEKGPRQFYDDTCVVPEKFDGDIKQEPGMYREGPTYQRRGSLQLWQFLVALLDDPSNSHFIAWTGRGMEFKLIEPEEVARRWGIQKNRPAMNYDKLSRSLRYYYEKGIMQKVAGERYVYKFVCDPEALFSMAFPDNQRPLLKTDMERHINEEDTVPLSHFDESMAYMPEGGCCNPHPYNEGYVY
Sequence of CRX (O43186 whole entry): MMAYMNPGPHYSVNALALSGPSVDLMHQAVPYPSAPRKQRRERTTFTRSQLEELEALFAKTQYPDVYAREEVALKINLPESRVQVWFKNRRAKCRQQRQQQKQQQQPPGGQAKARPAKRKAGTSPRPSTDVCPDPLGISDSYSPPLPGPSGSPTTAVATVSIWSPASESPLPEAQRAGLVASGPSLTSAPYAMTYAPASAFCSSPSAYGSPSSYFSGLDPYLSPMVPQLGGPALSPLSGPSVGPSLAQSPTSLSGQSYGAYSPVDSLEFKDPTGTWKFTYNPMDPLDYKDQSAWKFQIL
Sequence of ETV5 (P41161 whole entry): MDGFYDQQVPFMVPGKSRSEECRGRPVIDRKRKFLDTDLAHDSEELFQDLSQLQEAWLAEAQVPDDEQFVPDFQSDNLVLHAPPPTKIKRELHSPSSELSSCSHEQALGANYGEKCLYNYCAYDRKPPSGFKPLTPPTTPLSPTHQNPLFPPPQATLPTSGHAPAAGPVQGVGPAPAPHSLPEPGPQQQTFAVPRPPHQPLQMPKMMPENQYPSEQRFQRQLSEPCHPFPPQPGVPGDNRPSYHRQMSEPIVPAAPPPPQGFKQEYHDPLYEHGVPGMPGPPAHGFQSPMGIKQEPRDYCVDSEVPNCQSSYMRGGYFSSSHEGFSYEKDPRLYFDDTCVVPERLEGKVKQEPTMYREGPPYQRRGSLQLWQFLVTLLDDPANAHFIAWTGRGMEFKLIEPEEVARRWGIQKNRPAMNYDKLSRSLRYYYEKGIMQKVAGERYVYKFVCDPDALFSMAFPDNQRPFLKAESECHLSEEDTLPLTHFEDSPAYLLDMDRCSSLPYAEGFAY

Regarding TCTCTG, the binding signal in experiment [1] was 1.53 fold enrichment (6-mer frequency, TF over GST control); in experiment [2] it was 1.43 fold enrichment (6-mer frequency, TF over GST control); in experiment [3] it was 1.73 fold enrichment (6-mer frequency, TF over GST control); in experiment [4] it was 1.59 fold enrichment (6-mer frequency, TF over GST control); in experiment [5], 1.58 fold enrichment (6-mer frequency, TF over GST control); in experiment [6] it was 1.69 fold enrichment (6-mer frequency, TF over GST control). Further, the binding signal in experiment [7] was 1.45 fold enrichment (6-mer frequency, TF over GST control); in [8], 1.37 fold enrichment (6-mer frequency, TF over GST control); in experiment [9], 1.49 fold enrichment (6-mer frequency, TF over GST control); in experiment [10] it was 1.46 fold enrichment (6-mer frequency, TF over GST control); in [11], 1.49 fold enrichment (6-mer frequency, TF over GST control); in experiment [12], 1.49 fold enrichment (6-mer frequency, TF over GST control). Further, the binding signal is 1.61 fold enrichment (6-mer frequency, TF over GST control) in experiment [13]; 1.5 fold enrichment (6-mer frequency, TF over GST control) in experiment [14]; 1.29 fold enrichment (6-mer frequency, TF over GST control) in experiment [15]; 1.42 fold enrichment (6-mer frequency, TF over GST control) in [16]; 1.48 fold enrichment (6-mer frequency, TF over GST control) in experiment [17]; 1.52 fold enrichment (6-mer frequency, TF over GST control) in experiment [18].
